From PubChem BioAssay
Sampled rows, rich in hits. Any-hit rate of the full collection: about 6.9%.
MCF10A rereplic: inducers of DNA re-replication in MCF 10A breast cells. MCF 10A DNA re-replication, Hoechst nuclear intensity, 48 h. Potency, µM (highest dose often 46.1 µM), for inactives: top-dose activity, positive = re-replication, hits mostly activators. actives 2.9% (n = 350,000). AID 624296; further: potency means the concentration at half of the fitted maximal effect; % of control where 0% means no effect; nearly all actives have a fitted effect of over 50% in size
S-ASM inh: inhibitors of human secretory acid sphingomyelinase. actives 0.006% (n = 340,000). AID 504937. P17405. Potency, µM (doses to about 57.5 µM), for inactives: top-dose activity change, negative = inhibition, hits mostly inhibitors. placental ASM, HMU-PC fluorogenic substrate, 60 min; further: potency means the concentration at half of the fitted maximal effect
Target sequence (P17405 47-631 limits assumed): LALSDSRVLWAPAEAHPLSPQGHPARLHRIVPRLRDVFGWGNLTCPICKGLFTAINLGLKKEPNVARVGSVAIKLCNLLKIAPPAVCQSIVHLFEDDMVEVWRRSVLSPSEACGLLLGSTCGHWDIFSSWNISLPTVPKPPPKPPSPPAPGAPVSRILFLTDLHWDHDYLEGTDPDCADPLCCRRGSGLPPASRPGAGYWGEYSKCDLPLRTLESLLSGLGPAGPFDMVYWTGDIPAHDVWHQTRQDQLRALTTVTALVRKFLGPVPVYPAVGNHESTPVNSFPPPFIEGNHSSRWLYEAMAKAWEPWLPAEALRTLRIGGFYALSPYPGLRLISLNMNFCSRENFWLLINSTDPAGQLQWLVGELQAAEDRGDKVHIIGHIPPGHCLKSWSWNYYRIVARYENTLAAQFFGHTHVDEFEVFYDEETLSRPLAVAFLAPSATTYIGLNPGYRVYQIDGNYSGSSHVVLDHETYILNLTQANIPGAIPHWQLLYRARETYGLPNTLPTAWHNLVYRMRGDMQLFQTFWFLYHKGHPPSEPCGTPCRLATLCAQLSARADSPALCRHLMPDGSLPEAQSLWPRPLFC
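Steps: dispense placental human ASM, pin compound, wait 10 min at room temperature, add HMU-PC0 substrate at 9 uM final, incubate 60 min at 37 °C, add stop solution raising pH to 10, read fluorescence.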
KB-V1 MDR tox: kills drug-selected multidrug resistant KB-V1 cells. KB-V1 MDR cells viability, CellTiter-Glo, 72 h. Potency, µM (highest dose often 46.1 µM), most hits filed as cytotoxic. actives 3.4% (n = 400,000); further: potency means the concentration at half of the fitted maximal effect; on the % scale 0 is the no-effect control and ±100 the full control effect; nearly all actives have a fitted effect of over 60% in size
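Following 72 h at 37 degrees C with compound, KB-V1 cell viability was read by CellTiter-Glo luminescence, medium being phenol-red-free DMEM plus 10% FBS; concentration-response parameters came from normalized, curve-fitted qHTS data.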
Giardia kill: Giardia lamblia killing; AID 540267; activity change, % at 7.66 µM, hits read low; actives 0.15% (n = 340,000); Giardia lamblia trophozoite viability; in the data active means activity change below about -80%; inconclusive means between about -30% and that limit;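 further: parasites exposed to compound for two days anaerobically before the ATP read; on the % scale 0 is the no-effect control and ±100 the full control effect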
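Anaerobic 48 hrs incubation at 37 deg C of 100 trophozoites/well with test compounds; ATPLite 1-Step luminescence, 15-30 min RT, reports cellular ATP as viability.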
SW480 rereplic: inducers of DNA re-replication in SW480 colon cancer cells | SW480 DNA re-replication, Hoechst DNA content imaging, 48 h | Potency, µM (doses to about 46.1 µM), for the others: at the highest dose re-replication activation, usual class: activators | actives 1.8% (n = 340,000) | AID 624297; further: potency means the concentration at half of the fitted maximal effect; % of control where 0% means no effect; nearly all actives have a fitted effect of over 55% in size
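First, 250 cells per well were seeded. Next, compound or vehicle (23 nL) was pinned in, plates sat 48 hr at 37 C. Finally Hoechst was added for 40 min before fluorescence scanning.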
KB-3-1 tox: KB-3-1 parental cell cytotoxicity; Potency, µM (highest dose often 46.1 µM), actives largely listed as cytotoxic; KB-3-1 viability, CellTiter-Glo ATP luminescence, 72 h; AID 1347075; actives 1.4% (n = 400,000); further: potency means the concentration at half of the fitted maximal effect; on the % scale 0 is the no-effect control and ±100 the full control effect; nearly all actives have a fitted effect of over 60% in size
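72 h, 37 °C compound treatment of KB-3-1 parental cells; CellTiter-Glo added, 10 min, luminescence read. Data corrected against DMSO-only plates and normalized before curve fitting.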
An asterisk follows results filed as active; i = inactive; ? = inconclusive; . = no result given; ! = not confirmed by another sample. Unless noted, the call rests on the fitted dose curve; in most records, active means well fitted curve in the direction sought with a large enough effect; inconclusive means small, poorly fitted or top-dose-only effect, or another doubt; inactive means no such curve, though single readings can be large; an effect the other way counts as inactive or inconclusive.

SMILES	MCF10A rereplic	S-ASM inh	KB-V1 MDR tox	Giardia kill	SW480 rereplic	KB-3-1 tox
COc1cc(NC(=O)Cn2cnc3sc(C)c(S(=O)(=O)N4CCC(C)CC4)c3c2=O)cc(OC)c1OC	.	.	i	.	.	i
CC(=O)c1c(C)[nH]c(C(=O)NCCc2cccc(C)c2)c1C	4%	2%	i	-19	-44%	i
CC(C)c1cccc(-c2ccc3c(c2)S(=O)(=O)c2cccc(C(=O)NCc4ccccc4Cl)c2C3=O)c1	?	-15%	i	-28	-97%	6.5µM*
CC(C)Oc1ccc(C(=O)CCN2CCCCC2)cc1	23µM*	0%	i	-5	?	i
CN1CCN(c2ccc(NC(=O)COc3cccc4ccccc34)cc2)CC1	15%	-2%	i	-19	0%	i
COc1ccc(S(=O)(=O)Cc2ccc(C(=O)N3CCN(c4cccc(C)c4)C(C)C3)o2)cc1 (configuration not stated)	6.5µM*	-3%	i	-5	15µM*	3.3µM*
CCCCOC(=O)c1c(C)oc2ccc(NS(=O)(=O)c3ccc4c5c(cccc35)C(=O)N4)cc12	?	?	15µM*	3	9%	?
O=C(Nc1ccccc1)c1ccc(CN2CCc3ccccc3C2)cc1	?	-2%	?	6	10%	?
Cc1ccccc1-c1nc2c(s1)CCc1onc(-c3ccc(Cl)cc3)c1-2	-1%	-5%	i	-17	1%	i
Cc1ccc2nc3c(cc(C#N)c(=O)n3-c3nnc(SCc4ccccc4Cl)s3)c(=O)n2c1	.	.	i	.	.	i
CCOC(=O)c1c(CSc2ccc(CC)cc2)oc2ccc(O)c(CN(C)C)c12	?	-17%	?	2	18µM*	?
O=C(N/N=C/c1ccc(O)cc1)c1[nH]c2ccc(Br)cc2c1-c1ccccc1	?	-28%	i	-6	7.3µM*	7.3µM*
COc1ccc(NC(=O)N2CCC(C(=O)c3ccc4c(c3)OCCO4)CC2)cc1	?	3%	?	-26	8%	i
Cc1ccc(CN2C(=O)C(O)(c3c[nH]c4ccccc34)c3cc(Cl)ccc32)cc1 (configuration not stated)	.	.	?	.	.	i
CCOC(=O)N1CCN(C(=S)NC(=O)c2cc(Br)ccc2Cl)CC1	4%	1%	i	6	-4%	i
CCn1cc(C(=O)OCC(=O)Nc2cccc(C(C)=O)c2)c(=O)c2ccc(C)nc21	.	.	?	.	.	i
COc1ccc(-c2c(-c3cc(OC)cc(OC)c3)n(C)c3ccc(-c4cnc(N)nc4)cc23)cc1	?	0%	i	-1	1%	i
O=c1[nH]c2cc([N+](=O)[O-])c([N+](=O)[O-])cc2[nH]c1=O	0%	-4%	i	-11	6.5µM*	i
CCOC(=O)c1cc2c(ccc3nc(C)c(C)c32)[nH]c1C	15µM*	147%	i	-23	8.2µM*	i
Cc1cc2c(cc1C)N[C@]1(C[C@H]3CCCC(=O)N4CC[C@@H](C1)[C@@H]34)C(=Nc1ccccc1C)N2	.	.	i	.	.	i
COc1cccc(CC(NC(C)=O)C(=O)NC2CCN(c3c(Cc4ccccc4)c(C)nc4ncnn34)CC2)c1 (configuration not stated)	?	3%	i	1	23µM*!	?
Cc1ccc2c(c1)C(=O)N1[C@H]3c4cc(Br)ccc4OC[C@@H]3[C@H](c3ccccc3)[C@]1(C)C(=O)N2	13µM*	-27%	?	-2	22%	i
O=C(O)c1ccc(COc2ccccc2/C=C2\NC(=O)N(Cc3ccccc3)C2=O)cc1	6%	22%	i	-3	?	i
COc1ccc(-c2cn(-c3ccc(Br)cc3)c3[n+]2CCS3)cc1	4%	0%	i	-10	-3%	8.2µM*
COc1ccc(Cl)cc1NS(=O)(=O)c1ccc(OC)c(OC)c1	1%	6%	16µM*	0	-6%	i
SMILES	MCF10A rereplic	S-ASM inh	KB-V1 MDR tox	Giardia kill	SW480 rereplic	KB-3-1 tox
Cc1ccc(OCCCSc2nc(-c3ccc(C(C)(C)C)cc3)nc3cc(=O)[nH]n23)cc1C	.	.	i	.	.	i
Nc1nc2ccccc2cc1C(=O)NCc1cccs1	.	.	16µM*	.	.	i
COc1cc(-c2nc(-c3ccc(NC(=O)c4ccc(Br)o4)cc3)no2)cc(OC)c1OC	5.2µM*	-6%	?	19	17%	i
Cc1ccc(OCc2cc(C(=O)N3CC4C[C@@H]5CC3C[C@H](C4)C5)no2)cc1C	?	-1%	.	16	?	.
O=C(CNC(=O)c1cc(-c2ccccc2)nn1-c1ccccc1)Nc1ccccc1Br	12µM*	2%	i	-8	-24%	i
Cc1ccc2nc(-c3ccccc3)cc(C(=O)N3CCc4ccccc4C3)c2c1	?	-4%	i	-2	7%	i
N#C/C(=C1/SCC(c2ccccc2Cl)S1)n1ccnc1 (configuration not stated)	2%	.	.	.	1%	.
COCCNc1ccc(-c2nc(-c3ccccn3)no2)cc1[N+](=O)[O-]	.	.	i	.	.	i
Cn1cnc([N+](=O)[O-])c1Oc1ccccc1	?	0%	i	-16	0%	i
Cc1ccc(N2CCOCC2)c2c1C(=O)c1ccccc1C2=O	?	-8%	15µM*	-13	9%	i
C=CCN1C(=O)C(CC(C)C)NC1=S (configuration not stated)	3%	.	.	.	2%	.
CC1=CC(C)(C)Nc2ccc(OC(=O)CCN3C(=O)c4ccccc4C3=O)cc21	6.5µM*	3%	?	-10	9.2µM*	?
CCOC(=O)N1CCN(S(=O)(=O)Cc2ccccc2)CC1	2%	1%	i	-3	-1%	i
COc1ccc(-n2cnnc2SCC(=O)NC2CCCCC2)cc1	1%	7%	23µM*	-3	3%	i
O=C(Nc1ccccc1)Nc1ncc([N+](=O)[O-])s1	4%	-2%	?	?	?	18µM*
Cc1c(C(=O)Nc2cccc(C(F)(F)F)c2)sc2nc3n(c(=O)c12)CCCC3	.	.	i	.	.	i
Cc1csc2nc(-c3cccc(NC(=O)c4ccc(S(N)(=O)=O)cc4)c3)cn12	.	.	i	.	.	i
COCCn1c(-c2ccccc2)cnc1SCC(=O)Nc1cccc2ccccc12	?	-3%	5.2µM*	19	8%	i
CCCCCCNC(=O)O[C@H]1Cn2c(=O)ccc(=O)n2[C@@H]2CN(S(=O)(=O)c3ccc(C)cc3)C[C@]12O	.	.	i	.	.	16µM*
CC(=O)n1nc(-c2cccc(C)c2)nc1SCC(=O)Nc1ccccc1	21%	1%	i	-10	-3%	i
CCN(C(=O)c1cn(CC)c(=O)c2cc(OC)c(OC)cc12)c1ccccc1F	.	.	i	.	.	i
CCOC(=O)C1=C(C2=CCCCC2)c2ccc(OC)cc2N(S(=O)(=O)C(F)(F)F)C1C(=O)OCC (configuration not stated)	16µM*	3%	i	-15	10µM*	i
Cc1ccc(/C=C2/Sc3ccccc3N(CC(=O)NCC3CCCO3)C2=O)cc1 (configuration not stated)	?	-4%	i	31	-7%	?
